Source: PubChem (several laboratories)
Measles CPE – compounds protecting cells from measles virus cytopathic effect, primary screen, measles RdRp inhibitor project, single point, MLSMR library, absorbance | Measles virus-infected cells, CPE protection | protection (pct of control), % at 4 µM | 140,000 tested, 1.5% active; in the data active means protection mostly above about 24%, no sharp cut-off; inactive means mostly below about 26%
Arbovirus anti – antivirals against arbovirus infection, primary screen, cell-based, full library, 10K replicate subset; arbovirus infection cell-based antiviral screen; inhibition, % at 10 µM; 200,000 tested, 0.37% active; AID 1251, 2008; in the data active means inhibition above about 30%
HSV replic up – enhancers of HSV replication in host cells, fold increase, host cell viability. maximum fold increase. HSV replication augmentation in cells. 220,000 tested, 0.005% active; in the data active means maximum fold increase above about 1.5; inconclusive means no clear call, values can overlap the other calls; tested in PC3 cells
ROMK primary – ROMK potassium channel modulators, primary screen, cell-based, thallium flux, MLSMR library | ATP-sensitive inward rectifier potassium channel 1 (Homo sapiens), P48048 | 130,000 tested, 2% active | B-score at 10 µM | Tet-inducible ROMK, thallium flux fluorescence; actives lie on both sides;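 active means signal ratio slope over the read window, or its plate-corrected B-score, at least 3 SD from the plate mean, either direction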;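 further: B-score of the F/F0 ratio slope over 7 to 12 s after thallium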
Target sequence (P48048 whole entry, looked up): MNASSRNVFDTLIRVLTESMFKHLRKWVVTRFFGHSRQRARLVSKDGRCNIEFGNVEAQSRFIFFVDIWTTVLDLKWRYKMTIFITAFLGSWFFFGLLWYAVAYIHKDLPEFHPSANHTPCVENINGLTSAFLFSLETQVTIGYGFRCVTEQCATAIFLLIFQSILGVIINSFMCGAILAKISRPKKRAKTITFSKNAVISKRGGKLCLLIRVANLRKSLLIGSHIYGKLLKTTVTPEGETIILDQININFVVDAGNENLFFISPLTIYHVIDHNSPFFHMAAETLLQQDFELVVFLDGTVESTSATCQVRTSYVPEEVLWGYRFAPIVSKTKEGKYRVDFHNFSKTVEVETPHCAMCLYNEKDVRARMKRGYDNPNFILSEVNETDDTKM
KCC2 mod – KCC2 cotransporter modulators, thallium flux, primary screen, cell-based, HEK293 KCC2, FluoZin-2 fluorescence, MLSMR. Solute carrier family 12 member 5 (Homo sapiens), Q9H2X9. KCC2 cells, thallium flux FluoZin-2 fluorescence. B-score of Tl+ flux slope (higher = more flux/activation; lower = inhibition) at 10 µM. 190,000 tested, 2.2% active. AID 1456, 2008;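 active means thallium flux slope and its plate-corrected score both differing from the plate sample mean at a set confidence after two filtering rounds, in either direction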;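 further: slope of fluorescence scaled to starting intensity during 10 to 20 s after thallium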
ROMK hit retest – ROMK channel modulator hit retest, confirmation, cell-based, thallium flux, duplicate, resupplied hits; shares compounds with ROMK primary; fluorescence ratio; stronger effect = lower value; normalized thallium flux (F/F0 slope) at 10 µM; 3,000 tested, 54% active; AID 1917, 2009;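 active means Flux at 10 µM at least 3 SD below or above vehicle control mean in one or both replicates; inconclusive means no clear call, values can overlap the other calls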
The depositor's hits bear a star; i = inactive; u = inconclusive; x = no result shown. Compounds with a hit are over-represented: about 4% of the library has one in this group of screens.

SMILES	Measles CPE	Arbovirus anti	HSV replic up	ROMK primary	KCC2 mod	ROMK hit retest
CC(=O)NCCNC(=O)c1ccc(Sc2ccccc2)c([N+](=O)[O-])c1	x	0	i	-0.48	-0.44	x
CCOC(=O)c1nnn(CC(=O)NC(=O)Nc2ccc(F)cc2)c1C(=O)OCC	x	5	i	-0.064	-0.97	x
CCOc1ccc(NC(=O)CSc2ccccc2N)cc1	x	-21	i	-0.73	-1.6	x
CCOC(=O)C1CCN(C(c2cc3c(C)ccc(C)c3[nH]c2=O)c2nnnn2C2CCCCC2)CC1 (stereo unspecified)	12	-12	i	-1.3	x	x
CSc1nc2cc(C)nn2c(-c2ccccc2Cl)c1C#N	x	x	i	x	-0.47	x
COc1ccc(N(CC(=O)NN=C2CCCC2)S(=O)(=O)c2ccccc2)cc1	44*	0	i	1.8*	-0.67	0.088
CCOC(=O)c1sc2nc(COC(=O)c3c(F)cccc3F)[nH]c(=O)c2c1C	x	6	i	-2.4*	1.1	0.09
N#Cc1nc(-c2cccs2)oc1NCc1ccccc1	7	-3	i	-3.6*	-1.6	0.054*
COc1ccccc1NS(=O)(=O)c1cccc(N=C2N=C(N)c3ccccc32)c1	4	-18	i	x	0.07	0.081
O=C(Nc1ccc(Cl)cc1)OCc1cn(-c2ccccc2)nn1	x	-10	i	0.28	-0.4	u
O=C(NNC(=S)Nc1cccc(C(F)(F)F)c1)c1ccccc1Cl	7	-15	i	x	1.3	x
CC1(C)CC(CC(=O)O)(c2ccc(F)cc2)CCO1 (stereo unspecified)	8	-5	i	x	0.65	x
COC(=O)CCC(=O)Nc1ccc(Cl)c(Cl)c1	3	2	i	0.012	-0.21	x
COc1ccc(COc2ccccc2C(=O)NCc2ccccc2)cc1F	8	5	i	-1.9	0.017	x
CCCCN(CC)S(=O)(=O)c1ccc(C(=O)N(CCCN(C)C)c2nc3cc(C)cc(C)c3s2)cc1	x	-33	i	-3.8*	0.74	0.054*
S=C(NC1CCCC1)N1CCN(c2ccc(Cl)cc2)CC1	x	6	i	-0.23	-2.2	x
O=c1[nH]c(=O)n(Cc2ccco2)c2c1C(C(F)(F)F)(C(F)(F)F)N=C(CCc1ccccc1)N2	8	-3	i	x	x	0.063*
O=C1c2cccc3c(N4CCCCC4)ccc(c23)C(=O)N1c1ccc(O)cc1	x	-6	u	-3.1*	1	0.051*
O=C(CN1C(=O)C(=O)N(Cc2ccco2)C1=O)NC1CCCCC1	x	2	i	-0.59	0.71	x
O=C(NC1CCCCC1)[C@H](CSCc1ccccc1)N1Cc2ccccc2C1=O	6	-5	i	-3.4*	-1.1	u
Cc1c(Cl)cccc1NC(=O)c1ncn[nH]1	x	x	i	x	-1.2	x
COCCN=c1scc(-c2ccco2)n1/N=C/c1ccc(O)c(O)c1O	x	-1	i	3.2*	-0.078	0.079
Cc1c(NC(=O)/C(C#N)=C/c2ccc(-c3cc(Cl)ccc3Cl)o2)c(=O)n(-c2ccccc2)n1C	18	2	i	x	-0.48	x
Cn1cc(/C=C2\SC(=S)N(NC(=O)c3ccccc3)C2=O)c2ccccc21	11	-11	x	-3*	-2.6	0.058*
O=C(N/N=C/c1ccc(-c2ccc(Br)cc2)o1)c1ccc2c(c1)OCO2	x	-7	i	2*	x	0.081
SMILES	Measles CPE	Arbovirus anti	HSV replic up	ROMK primary	KCC2 mod	ROMK hit retest
Cc1nc(N)nc(N)c1/C=C/C(C)(C)c1ccc(Cl)cc1	x	-25	i	-3.8*	-0.47	0.064*
CC(=O)O/N=C1\C(=O)N(Cc2ccc(C)cc2)c2ccccc21	x	1	i	-5.2*	-0.34	0.063*
Cc1cc(Cl)n2c(nc3ccccc32)c1C#N	x	10	i	-5*	-1.8	0.036*
COCCCNc1ccc([N+](=O)[O-])cc1C(=O)Nc1cccc(C)n1	x	-5	i	-4.1*	-1.6	0.045*
O=S(=O)(Nc1nc2ccccc2nc1Nc1ccc(N2CCOCC2)cc1)c1cc(Cl)ccc1Cl	16	4	i	x	-1.8	0.057*
O=C(O)c1ccccc1-c1nc2cc(Cl)ccc2c(=O)n1O	x	-1	i	-3.2*	0.58	0.068*
CCOC(=O)c1c(C)c(C(=O)Nc2ccccc2)c(C)n1CC	6	-4	x	0.38	-2	x
COC(=O)[C@@H]1C[C@@]2(O)[C@@H](O)[C@@H](O)[C@@H](O)C[C@H]2N1Cc1ccc(C(F)(F)F)cc1	x	x	i	x	-0.064	0.072
CC1(C)Oc2ccccc2OC1(O)c1ccc2ccccc2n1 (stereo unspecified)	6	8	i	x	0.027	0.064*
O=[N+]([O-])c1cccc(-n2nnnc2CN2CCCC2)c1	x	28	i	0.73	-0.08	x
Cc1ccc(CNS(=O)(=O)c2ccccc2[N+](=O)[O-])cc1	x	-1	i	0.22	-0.2	x
Cn1c(CCc2ccc(N)cc2)nc2ccccc21	x	-3	i	0.016	-0.054	x
O=C(CSc1nc2ccccc2s1)N1CCN(C(=O)c2ccco2)CC1	15	4	i	x	-0.016	x
CCOc1ccc(-c2nc(CSCC(=O)N3CCN(c4cccc(OC)c4)CC3)c(C)o2)cc1	6	19	i	x	x	0.067*
COc1ccccc1CCc1nnc(CCC(=O)NC(C)Cc2cccnc2)o1 (stereo unspecified)	x	1	i	0.44	-0.14	x
CN1CCC(NC(=O)c2cccs2)CC1	9	2	i	x	0.89	0.075
O=C(COc1ccccc1Br)NC1CCCC1	7	-8	i	x	-1	0.069*
O=C(O)c1ccoc1CN1CCCCC1	7	1	i	1.7*	x	0.075
O=C1c2cccc3c(N4CCCCC4)ccc(c23)C(=O)N1c1ccccc1O	x	-20	u	-5.2*	x	0.051*
COc1ccc(CCNC(=O)CN(c2cccc([N+](=O)[O-])c2)S(C)(=O)=O)cc1OC	x	17	i	-0.047	0.047	0.082
C=CCN(CC(=O)c1sc(C(=O)OCC)nc1C)c1cccc(Br)c1	x	x	i	x	x	x
O=C(NCCO)/C(=C\c1ccco1)NC(=O)c1cccs1	x	3	i	-0.36	0.065	x
CCCC1=NN2C(=N)/C(=C\c3ccc(SCc4ccco4)o3)C(=O)N=C2S1	6	32*	u	-3*	x	0.053*
CCOC(=O)c1oc2ccccc2c1NC(=O)CN1CCOCC1	x	-2	i	x	-0.29	x
